Reference: the supplement of paper PMC11006884
Of roughly 6,500 targets only a part is listed; those with a hit were picked by preference. About 2% of all pairs of compound and target were hits.

The targets below were run with COC(=O)C#Cc1ccccc1 [methyl 3-phenylpropiolate] (assay: log2 ratio of iodoacetamide-alkyne labeling of the cysteine site, DMSO over compound (competition); higher = stronger covalent engagement of the cysteine by the compound, active = 1 or more). Settings: 500 µM; treatment time 1 h; system: HEK293T cell lysate.
In short: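 HEK293T lysate (2 mg/mL) was incubated with electrophile (500 µM) or vehicle for 1 h at ambient temperature and then with iodoacetamide alkyne for 1 h. Labelled proteins were clicked to sCIP-TMT reagents, pooled, digested, enriched on streptavidin and measured by Orbitrap Eclipse LC-MS/MS with FAIMS, with FragPipe quantification. The per-cysteine log2 competition ratio is mean control-channel reporter intensity over mean compound-channel reporter intensity. Across three replicates with duplicate channels, cysteines quantified in only one replicate were excluded.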

Chain of UniProt Q5M775 (Q5M775 whole entry, looked up): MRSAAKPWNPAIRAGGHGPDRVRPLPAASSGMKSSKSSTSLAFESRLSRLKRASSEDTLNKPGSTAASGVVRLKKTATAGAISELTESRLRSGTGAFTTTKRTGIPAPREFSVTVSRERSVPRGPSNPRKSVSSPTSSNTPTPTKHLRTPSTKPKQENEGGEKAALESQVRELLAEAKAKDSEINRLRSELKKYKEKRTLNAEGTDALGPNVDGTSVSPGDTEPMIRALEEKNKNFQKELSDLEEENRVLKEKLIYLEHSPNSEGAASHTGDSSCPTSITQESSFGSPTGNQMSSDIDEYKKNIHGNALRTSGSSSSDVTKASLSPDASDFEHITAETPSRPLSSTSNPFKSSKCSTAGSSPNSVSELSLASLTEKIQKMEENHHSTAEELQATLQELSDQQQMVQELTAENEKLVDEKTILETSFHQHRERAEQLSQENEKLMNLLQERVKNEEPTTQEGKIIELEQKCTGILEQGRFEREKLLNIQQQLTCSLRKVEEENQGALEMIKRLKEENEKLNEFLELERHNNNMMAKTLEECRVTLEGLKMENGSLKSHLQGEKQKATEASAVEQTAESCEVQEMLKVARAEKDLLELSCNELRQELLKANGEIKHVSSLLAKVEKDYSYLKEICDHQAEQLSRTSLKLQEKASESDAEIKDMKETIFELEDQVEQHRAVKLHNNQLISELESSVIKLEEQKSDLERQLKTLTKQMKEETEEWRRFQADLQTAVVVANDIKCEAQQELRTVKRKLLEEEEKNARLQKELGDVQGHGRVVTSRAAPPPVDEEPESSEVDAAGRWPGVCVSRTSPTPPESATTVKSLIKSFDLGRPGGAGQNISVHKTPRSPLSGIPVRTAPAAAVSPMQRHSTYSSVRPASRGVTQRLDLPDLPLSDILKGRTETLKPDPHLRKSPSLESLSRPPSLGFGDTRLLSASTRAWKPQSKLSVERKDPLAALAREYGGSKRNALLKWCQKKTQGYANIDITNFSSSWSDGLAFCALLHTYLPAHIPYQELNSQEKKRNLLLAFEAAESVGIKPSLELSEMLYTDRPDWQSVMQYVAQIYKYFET
Chain of UniProt Q13330 (Q13330 whole entry, looked up): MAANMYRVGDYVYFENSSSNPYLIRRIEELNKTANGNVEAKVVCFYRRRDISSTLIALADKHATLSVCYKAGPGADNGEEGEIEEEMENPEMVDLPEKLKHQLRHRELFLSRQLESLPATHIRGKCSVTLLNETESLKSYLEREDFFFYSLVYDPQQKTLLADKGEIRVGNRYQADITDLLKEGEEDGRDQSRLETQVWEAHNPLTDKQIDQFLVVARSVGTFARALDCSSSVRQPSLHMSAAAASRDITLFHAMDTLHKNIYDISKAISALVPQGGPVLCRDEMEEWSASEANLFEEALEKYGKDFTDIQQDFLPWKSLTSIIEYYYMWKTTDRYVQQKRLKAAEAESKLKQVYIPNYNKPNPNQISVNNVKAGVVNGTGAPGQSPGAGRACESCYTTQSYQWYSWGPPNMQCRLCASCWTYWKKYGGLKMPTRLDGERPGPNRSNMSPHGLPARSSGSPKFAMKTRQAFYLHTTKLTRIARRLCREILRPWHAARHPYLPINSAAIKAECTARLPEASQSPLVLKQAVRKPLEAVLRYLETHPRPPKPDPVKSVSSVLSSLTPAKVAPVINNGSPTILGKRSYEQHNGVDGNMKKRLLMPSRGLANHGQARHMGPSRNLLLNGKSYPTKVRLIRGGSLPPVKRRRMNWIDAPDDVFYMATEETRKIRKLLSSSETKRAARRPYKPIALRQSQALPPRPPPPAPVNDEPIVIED
Chain of UniProt Q14657 (Q14657 whole entry): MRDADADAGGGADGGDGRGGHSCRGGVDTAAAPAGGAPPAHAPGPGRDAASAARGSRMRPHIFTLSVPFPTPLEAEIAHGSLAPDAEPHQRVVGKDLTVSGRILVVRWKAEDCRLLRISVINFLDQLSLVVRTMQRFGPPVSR
Chain of UniProt P54278 (P54278 whole entry, looked up): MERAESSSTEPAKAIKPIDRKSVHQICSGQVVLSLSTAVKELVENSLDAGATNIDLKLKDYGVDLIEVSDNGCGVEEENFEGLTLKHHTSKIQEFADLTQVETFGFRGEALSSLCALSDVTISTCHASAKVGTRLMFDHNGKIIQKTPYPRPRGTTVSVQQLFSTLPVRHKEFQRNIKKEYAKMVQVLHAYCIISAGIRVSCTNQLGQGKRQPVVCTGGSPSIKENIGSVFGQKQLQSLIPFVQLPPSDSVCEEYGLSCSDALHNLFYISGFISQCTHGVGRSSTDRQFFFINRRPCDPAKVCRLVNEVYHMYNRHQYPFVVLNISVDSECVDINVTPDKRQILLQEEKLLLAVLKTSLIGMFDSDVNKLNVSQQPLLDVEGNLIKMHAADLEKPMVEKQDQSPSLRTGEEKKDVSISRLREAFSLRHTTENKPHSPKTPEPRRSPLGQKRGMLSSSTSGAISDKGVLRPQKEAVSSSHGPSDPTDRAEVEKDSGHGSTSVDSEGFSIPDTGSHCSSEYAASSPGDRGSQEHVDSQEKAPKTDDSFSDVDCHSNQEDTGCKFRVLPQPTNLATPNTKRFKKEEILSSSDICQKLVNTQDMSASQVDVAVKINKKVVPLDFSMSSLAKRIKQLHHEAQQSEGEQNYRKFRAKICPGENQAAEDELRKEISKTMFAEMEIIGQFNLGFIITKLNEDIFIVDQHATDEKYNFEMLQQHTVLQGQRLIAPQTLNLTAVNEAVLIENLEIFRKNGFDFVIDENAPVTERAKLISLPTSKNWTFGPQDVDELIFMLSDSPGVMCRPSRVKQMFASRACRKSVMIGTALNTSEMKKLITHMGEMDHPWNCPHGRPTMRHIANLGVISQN
Chain of UniProt P55795 (P55795 whole entry, looked up): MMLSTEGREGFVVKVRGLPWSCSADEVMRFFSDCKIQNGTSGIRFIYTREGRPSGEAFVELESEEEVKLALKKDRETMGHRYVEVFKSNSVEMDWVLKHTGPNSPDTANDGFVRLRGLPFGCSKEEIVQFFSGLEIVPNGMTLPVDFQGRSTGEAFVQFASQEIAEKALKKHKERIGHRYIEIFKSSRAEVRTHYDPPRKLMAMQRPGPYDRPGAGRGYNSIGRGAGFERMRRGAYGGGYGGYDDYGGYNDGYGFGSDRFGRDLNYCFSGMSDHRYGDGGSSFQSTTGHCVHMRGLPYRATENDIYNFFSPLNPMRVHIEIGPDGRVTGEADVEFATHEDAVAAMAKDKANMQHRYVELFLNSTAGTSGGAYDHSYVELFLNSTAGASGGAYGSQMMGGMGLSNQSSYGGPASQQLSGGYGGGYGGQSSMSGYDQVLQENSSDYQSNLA
Chain of UniProt Q14781 (Q14781 whole entry, looked up): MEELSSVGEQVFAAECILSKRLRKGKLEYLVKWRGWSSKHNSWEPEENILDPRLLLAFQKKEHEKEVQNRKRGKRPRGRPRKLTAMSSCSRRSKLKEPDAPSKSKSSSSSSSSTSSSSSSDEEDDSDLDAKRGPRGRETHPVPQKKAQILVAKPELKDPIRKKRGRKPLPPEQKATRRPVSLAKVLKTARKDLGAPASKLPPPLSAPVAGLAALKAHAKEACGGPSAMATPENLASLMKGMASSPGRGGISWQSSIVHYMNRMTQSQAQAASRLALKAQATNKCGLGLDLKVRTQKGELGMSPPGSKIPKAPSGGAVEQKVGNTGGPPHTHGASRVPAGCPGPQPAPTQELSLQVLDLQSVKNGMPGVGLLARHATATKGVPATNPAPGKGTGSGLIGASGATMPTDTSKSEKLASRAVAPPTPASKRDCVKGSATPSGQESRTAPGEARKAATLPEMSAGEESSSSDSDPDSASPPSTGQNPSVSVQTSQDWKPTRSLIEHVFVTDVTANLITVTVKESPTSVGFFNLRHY
Chain of UniProt Q5JTZ9 (Q5JTZ9 whole entry, looked up): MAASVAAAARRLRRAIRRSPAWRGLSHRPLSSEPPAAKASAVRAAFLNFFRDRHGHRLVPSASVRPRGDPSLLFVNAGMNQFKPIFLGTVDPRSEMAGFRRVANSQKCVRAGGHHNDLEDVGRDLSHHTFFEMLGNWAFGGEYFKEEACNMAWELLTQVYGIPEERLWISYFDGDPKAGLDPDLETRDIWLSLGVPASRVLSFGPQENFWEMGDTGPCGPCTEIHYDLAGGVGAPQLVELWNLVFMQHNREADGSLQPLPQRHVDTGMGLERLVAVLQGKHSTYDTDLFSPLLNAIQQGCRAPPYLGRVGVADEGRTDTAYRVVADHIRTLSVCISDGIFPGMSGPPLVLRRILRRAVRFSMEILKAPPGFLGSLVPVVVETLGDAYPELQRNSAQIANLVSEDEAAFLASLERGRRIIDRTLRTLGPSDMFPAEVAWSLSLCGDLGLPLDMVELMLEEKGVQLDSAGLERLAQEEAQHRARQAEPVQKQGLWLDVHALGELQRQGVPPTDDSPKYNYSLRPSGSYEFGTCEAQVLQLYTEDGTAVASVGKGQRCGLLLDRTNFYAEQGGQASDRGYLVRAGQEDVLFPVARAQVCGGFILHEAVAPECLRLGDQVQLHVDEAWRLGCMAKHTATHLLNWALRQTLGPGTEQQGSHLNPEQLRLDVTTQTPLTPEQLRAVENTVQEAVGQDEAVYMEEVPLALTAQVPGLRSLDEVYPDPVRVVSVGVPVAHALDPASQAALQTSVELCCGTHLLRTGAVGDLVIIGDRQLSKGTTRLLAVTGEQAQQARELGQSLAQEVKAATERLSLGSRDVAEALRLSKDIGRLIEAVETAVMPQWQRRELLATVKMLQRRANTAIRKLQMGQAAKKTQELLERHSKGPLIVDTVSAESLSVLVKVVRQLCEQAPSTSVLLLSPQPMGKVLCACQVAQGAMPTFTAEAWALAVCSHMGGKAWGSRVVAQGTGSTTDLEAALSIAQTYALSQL
Chain of UniProt Q13162 (Q13162 whole entry, looked up): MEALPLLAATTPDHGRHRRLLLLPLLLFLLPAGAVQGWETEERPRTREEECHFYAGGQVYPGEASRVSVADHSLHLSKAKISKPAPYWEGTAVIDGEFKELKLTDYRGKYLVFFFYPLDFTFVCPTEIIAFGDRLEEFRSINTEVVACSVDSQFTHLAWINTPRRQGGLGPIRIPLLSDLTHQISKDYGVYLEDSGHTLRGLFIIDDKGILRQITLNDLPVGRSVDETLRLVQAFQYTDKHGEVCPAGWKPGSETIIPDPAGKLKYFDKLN

log2 ratio of iodoacetamide-alkyne labeling, inactive:
SPECC1 C740 (UniProt Q5M775) -0.0117
FOXK1 C665 (UniProt P85037) 0.531
SART3 C472 (UniProt Q15020) 0.326
FOXK1 C439 (UniProt P85037) 0.622
UniProt P55072_C209 0.132
KIF23 C42 (UniProt Q02241) 0.234
CBX2 C340 (UniProt Q14781) 0.654
UniProt Q13247_C61 -0.0753
MIA3 C1513 (UniProt Q5JRA6) 0.31
UniProt P60842_C134 0.0481
PMS2 C798 (UniProt P54278) -0.143
MTA1 C229 (UniProt Q13330) 0.124
CDK5 C157 (UniProt Q00535) 0.141
EEF1A2 C326 (UniProt Q05639) 0.25
RPL7A C174 (UniProt P62424) -0.0802
MAP7D1 C373 (UniProt Q3KQU3) 0.815
UniProt P60891_C165 -0.19
RPL18 C134 (UniProt Q07020) 0.213
HNRNPH2 C34 (UniProt P55795) 0.0589
GEN1 C668 (UniProt Q17RS7) 0.0186
NUP98 C1312 (UniProt P52948) 0.426
FLYWCH1 C173 (UniProt Q4VC44) -0.0462
C5orf22 C195 (UniProt Q49AR2) 0.458
ACLY C20 (UniProt P53396) 0.357
TJP1 C1727 (UniProt Q07157) 0.0718
LAGE3 C23 (UniProt Q14657) 0.594
ZNF638 C1930 (UniProt Q14966) -0.212
UniProt P62241_C71 0.335
PPP5C C11 (UniProt P53041) 0.16
UniProt P55769_C30 -0.0266
UniProt Q16512_C602 0.0536
AARS2 C750 (UniProt Q5JTZ9) 0.846
UniProt Q05655_C127 0.196

log2 ratio of iodoacetamide-alkyne labeling, active:
SUZ12 C325 (UniProt Q15022) 1.07
PRDX4 C51 (UniProt Q13162) 1.66
NUBP1 C25 (UniProt P53384) 2.24
